Assay outcomes as filed in PubChem BioAssay.
The list is not random: actives were taken first. Their share in the collection is about 12%.
Shiga inhibitor = A qHTS for Small Molecule Inhibitors of Shiga Toxin | Vero cells, Shiga toxin protein synthesis inhibition reporter | inhibition, % at 38.7 µM | hit rate 9.2% among 290,000 | AID 2315, 2010; in the data active means inhibition mostly above about 28%, no sharp cut-off; inactive means mostly below about 43%
Lassa entry inh = qHTS for Inhibitors of binding or entry into cells for Lassa Virus | Potency, µM (titrated, usually from 37.9 µM), hits mostly inhibitors | Lassa virus pseudotype entry inhibition, cell reporter | AID 540256, 2011 | hit rate 1.2% among 300,000; calls by dose curve; tested in HEK293 cells; further: nearly all actives have a fitted effect of over 50% in size
MARV entry inh = qHTS for inhibitors of binding or entry into cells for Marburg Virus. Marburg virus pseudotyped entry inhibition, cell reporter. Potency, µM (titrated, usually from 37.8 µM), actives largely listed as inhibitors. hit rate 1.8% among 300,000. AID 540276, 2011; calls by dose curve; tested in HEK293 cells
CHX counter = Cycloheximide Counterscreen for Small Molecule Inhibitors of Shiga Toxin | cell reporter, cycloheximide protein synthesis inhibition counterscreen | max response, % | hit rate 12% among 300,000; in the data active means max response mostly above about 13%, no sharp cut-off; inactive means mostly below about 14%; further: read at 38.3 µM for the half of the compounds with a filed dose
Each line names hits and unclear results; the compound was inactive in the other large screens; ! = a repeat was not active.

Nc1c(C(=O)Nc2cccc(F)c2)nnn1-c1cccc(C(F)(F)F)c1	Shiga inhibitor 59.5, CHX counter 18.5
CCCOc1cccc(-c2nc3ccccc3c(=O)o2)c1	Shiga inhibitor 79.3, Lassa entry inh inconclusive, CHX counter 50.9
O=C(COc1ccccc1)c1ccccc1	MARV entry inh inconclusive (no result: Shiga inhibitor, CHX counter)
O=C(NCCc1ccc(Cl)cc1)Nc1ccc(F)cc1	CHX counter 29
COc1cccc2sc3ccc(C#Cc4ccc(N)cc4)cc3c(=O)c12	Shiga inhibitor 57, CHX counter 41 (no result: Lassa entry inh, MARV entry inh)
O=C(CSc1nc2c(sc3ccccc32)c(=O)n1CCc1ccccc1)NCc1ccco1	MARV entry inh inconclusive
CCc1ccc(NC(=O)COC(=O)c2nc3nc(C)cc(C)n3n2)cc1	MARV entry inh inconclusive (no result: Shiga inhibitor, CHX counter)
O=C(O)c1cc(-c2ccccc2)nn1Cc1ccccc1	none (no result: Shiga inhibitor, CHX counter)
COC1c2ccccc2C(=O)N1CCc1ccc(Cl)cc1 (stereo not given)	Shiga inhibitor 41.4, CHX counter 15.8 (no result: Lassa entry inh, MARV entry inh)
c1ccc2[nH]c(CSc3nccs3)nc2c1	Shiga inhibitor 75.0, CHX counter 23.3
CCOCCCNC(=O)c1ccccc1OC1CCN(S(C)(=O)=O)CC1	CHX counter 11.5 (no result: Lassa entry inh, MARV entry inh)
COc1cc(/C=N/N(c2ccccc2)c2ccccc2)ccc1O	none
N#C/C(=C\c1c(N2CCCCC2)nc2ccccn2c1=O)S(=O)(=O)c1ccccc1	none
O=C(NC(=S)NCCC1=CCCCC1)c1cccnc1	Shiga inhibitor 40, CHX counter 14
COc1ccc(-n2c(=O)c3ccccc3n(Cc3cccc(C)c3)c2=O)cc1	none (no result: Shiga inhibitor, CHX counter)
Cc1ccc(C(=O)Nc2nccc(-c3cccs3)n2)cc1	CHX counter 28
O=C(c1ccc2c(c1)OCCO2)N(Cc1cccnc1)c1nc2c(Cl)cccc2s1	none (no result: Shiga inhibitor, MARV entry inh, CHX counter)
O=C(Nc1ccc(Nc2ccccc2)cc1)c1ccc(Cl)cc1Cl	none (no result: Shiga inhibitor, CHX counter)
Cn1c(=O)c2sccc2n2c(CCCC(=O)Nc3ccc(F)c(F)c3)nnc12	none (no result: Shiga inhibitor, CHX counter)
CNS(=O)(=O)c1cc(Cl)ccc1Sc1ccccc1C(=O)O	MARV entry inh inconclusive
Cc1ccc(-c2cc(C(=O)NCCCn3ccnc3)no2)cc1	Shiga inhibitor 50, CHX counter 26 (no result: Lassa entry inh, MARV entry inh)
Cc1nc(CCN2C(=O)c3ccccc3C2=O)n[nH]1	none
COc1ccc(OCC(=O)C2CC2)c(C#N)c1	CHX counter 27 (no result: Lassa entry inh, MARV entry inh)
CN(C)C(=O)c1nc2ccccc2s1	Shiga inhibitor 73.9, Lassa entry inh inconclusive, MARV entry inh inconclusive, CHX counter 28.3
CCOC(=O)c1sc(NC(NC(=O)c2ccco2)(C(=O)OC)C(F)(F)F)nc1C (stereo not given)	Lassa entry inh inconclusive
CCc1ccc(NC(=O)CN(C)S(=O)(=O)c2ccc3[nH]c(=O)oc3c2)cc1	none
COc1ccc(N(C(=O)Cc2cccs2)C(C(=O)NC2CCCC2)c2ccncc2)cc1OC (stereo not given)	none
C=CCOC(/C=C/c1ccccc1)CC (stereo not given)	none (no result: Lassa entry inh, MARV entry inh)
COC(=O)c1ccc(NC(=O)CN(c2ccc(OC)cc2)S(C)(=O)=O)cc1	Shiga inhibitor 63, CHX counter 53
COc1ccc(-c2cc(C(=O)Nc3cccc(C(C)=O)c3)no2)cc1	Lassa entry inh inconclusive
Cc1ccc(C2=C/C(=C/c3cccs3)C(=O)O2)cc1	Lassa entry inh inconclusive, MARV entry inh inconclusive, CHX counter 22
Cc1cc(/C=N/n2cnnc2)c(C)n1-c1ccc(OCc2ccccc2F)cc1	Lassa entry inh inconclusive, MARV entry inh inconclusive, CHX counter 26
Cc1ccc(-c2nc(-c3ccccn3)no2)cc1	Lassa entry inh 0.32µM, MARV entry inh 1.1µM
O=C1c2cccc3c([N+](=O)[O-])ccc(c23)C(=O)N1c1ccccn1	Lassa entry inh inconclusive, MARV entry inh 10µM
COc1cc(OC)cc(C(=O)Nc2nc3ccccc3[nH]2)c1	Shiga inhibitor 129, Lassa entry inh inconclusive, CHX counter 59
CCN1CCN(C(c2ccccc2)c2sc3nc(-c4ccco4)nn3c2O)CC1 (stereo not given)	none (no result: Shiga inhibitor, MARV entry inh, CHX counter)
CNC(=O)C1CC(=O)N(CCc2ccc(C)cc2)C1 (stereo not given)	MARV entry inh inconclusive
Cc1cc(=O)oc2cc(NC(=O)C(CCCCN)NC(=O)C(CC3CCCCC3)NC(=O)OCC3c4ccccc4-c4ccccc43)ccc12 (stereo not given)	none (no result: Lassa entry inh, MARV entry inh)
COc1ccc(Cl)cc1NC(=O)c1cc(C)nn1-c1ccccc1	none (no result: Shiga inhibitor, CHX counter)
O=[N+]([O-])c1ccc2nc[nH]c2c1	none (no result: Shiga inhibitor, CHX counter)
CCN(CC)c1ccc(C(=O)N/N=C/c2ccccc2OC(F)F)cc1	CHX counter 26 (no result: Lassa entry inh, MARV entry inh)
COc1ccc(C(=O)N2CCC(c3nc(-c4ccc(S(=O)(=O)N5CCCC5)cc4)no3)CC2)cc1	MARV entry inh inconclusive (no result: Shiga inhibitor, CHX counter)
COc1cc(C(=O)OCC(=O)Nc2ccc(OC(F)F)cc2)cc(OC)c1OC	Lassa entry inh inconclusive, MARV entry inh inconclusive
COc1ccc(C(=O)NCCS(=O)(=O)NCc2ccccc2)cc1	none (no result: Shiga inhibitor, CHX counter)
O=C1CCN(C(=O)/C=C/c2ccccc2)c2ccccc21	Shiga inhibitor 41.2, CHX counter 28.0
CC(=O)N/C(=N\c1nc(C)cc(C)n1)Nc1ccc(NC(C)=O)cc1	none (no result: Shiga inhibitor, Lassa entry inh, CHX counter)
O=C(c1cc2c(ccc3ccccc32)o1)N1CCCCC1	Shiga inhibitor 90, Lassa entry inh inconclusive, MARV entry inh inconclusive, CHX counter 52
Cc1ccc(-n2nc3ccc(NC(=O)c4oc5ccc(C)cc5c4C)cc3n2)cc1	none (no result: Shiga inhibitor, MARV entry inh, CHX counter)
OCCN1CCN(CC/C=C2/c3ccccc3Sc3ccc(C(F)(F)F)cc32)CC1	Lassa entry inh 5.8µM, MARV entry inh 8.91µM
CN(C)CCC(c1ccc(Cl)cc1)c1ccccn1 (stereo not given)	MARV entry inh 2.8µM!
CCc1ccc(CNC(=O)CCn2ccc3cc(S(=O)(=O)N4CCCC4)ccc32)cc1	none (no result: Lassa entry inh, MARV entry inh)
CCC(=O)N1c2ccc(S(=O)(=O)NCc3ccccc3)cc2CC1C (stereo not given)	CHX counter 36.4 (no result: Lassa entry inh, MARV entry inh)
O=C(O)Cn1cnc2c(oc3ccccc32)c1=O	none
Cc1cccc(N2C(=O)C(CC(=O)Nc3ccc(F)cc3)N(C3CCCC3)C2=O)c1 (stereo not given)	none (no result: Shiga inhibitor, MARV entry inh, CHX counter)
O=C(COC(=O)C1CC(=O)N(Cc2ccco2)C1)c1ccc(OC(=O)c2ccccc2)cc1 (stereo not given)	Shiga inhibitor 71.9, MARV entry inh inconclusive, CHX counter 33.3
O=[N+]([O-])c1ccc(S(=O)(=O)Nc2nnc(C(F)(F)F)s2)cc1	none (no result: Lassa entry inh, MARV entry inh)
Cc1nn(C)c(C)c1Nc1ccc(N2C(=O)C3CC=CCC3C2=O)cc1[N+](=O)[O-] (stereo not given)	MARV entry inh inconclusive
CC(C)(C)c1ccc(-c2nc3cc(N)ccc3o2)cc1	Shiga inhibitor 94, Lassa entry inh inconclusive, MARV entry inh inconclusive, CHX counter 51
Cc1ccc(/C=N/N2CCN(c3ccccn3)CC2)o1	Shiga inhibitor 75, CHX counter 35 (no result: Lassa entry inh, MARV entry inh)
COc1ccccc1CNC(=O)C(=O)c1cn(CC(=O)N2CCCC2)c2ccccc12	Shiga inhibitor 62.0, CHX counter 19.6
CCOc1ccccc1C(=O)OCC(=O)Nc1ccc(OC(F)F)cc1	CHX counter 17
CCOc1cc(N2CCOCC2)c(OCC)cc1NC(=O)CN1CCC(Cc2ccccc2)CC1	none
Cc1ccc(/C=N/NC(=O)c2ccco2)cc1	Shiga inhibitor 37, Lassa entry inh inconclusive, MARV entry inh inconclusive, CHX counter 45
CC(C)c1ccc(-c2cc(C(=O)NN3CCN(C)CC3)c3ccccc3n2)cc1	Shiga inhibitor 82.2, Lassa entry inh inconclusive, MARV entry inh inconclusive, CHX counter 35.2
Cc1cc(C)c(S(=O)(=O)Oc2ccccc2[N+](=O)[O-])c(C)c1	Lassa entry inh 3.16µM, MARV entry inh inconclusive (no result: Shiga inhibitor, CHX counter)
